KB-V1 MDR tox: kills drug-selected multidrug resistant KB-V1 cells. KB-V1 MDR cells viability, CellTiter-Glo, 72 h. Potency, µM (highest dose often 46.1 µM), usual class: cytotoxic. actives 3.4% (n = 400,000); further: on the % scale 0 is the no-effect control and ±100 the full control effect; nearly all actives have a fitted effect of over 60% in size
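Cells of the MDR subline KB-V1 are plated, dosed with compound at multiple concentrations, and incubated 72 h at 37 degrees C; CellTiter-Glo is then added and luminescence read after 10 min.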
HT1080-NT tox: kills 2HG-producing HT-1080-NT fibrosarcoma cells; HT-1080-NT fibrosarcoma viability, CellTiter-Glo ATP luminescence, 48 h; AID 686970; actives 1.6% (n = 360,000); Potency, µM (titrated, usually from 46.1 µM), inactives show at the highest dose activity, negative = less viability, most hits filed as cytotoxic;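 further: NT is the 2HG producing partner of a matched IDH1 knockdown line; 0% = DMSO-treated cells and -100% = media-only wells without cells; nearly all actives have a fitted effect of over 55% in size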
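HT-1080-NT; 750 cells/well; 5% FBS RPMI; 48 h compound, 37 degrees C; CellTiter-Glo luminescence; curve fitting and curve-class assignment.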
MCF10A rerep: inducers of DNA re-replication in MCF 10A breast cells; MCF 10A DNA re-replication, Hoechst nuclear intensity, 48 h; Potency, µM (highest dose often 46.1 µM), inactives show top-dose activity, positive = re-replication, hits mostly activators; actives 2.9% (n = 350,000); AID 624296; further: % of control where 0% means no effect; nearly all actives have a fitted effect of over 50% in size
HT1080 IDH1KD tx: HT-1080 IDH1 knockdown cell toxicity (counter line). HT-1080 IDH1 knockdown viability, ATP luminescence, 48 h. Potency, µM (titrated, usually from 46.1 µM), for inactives: at the highest dose activity, negative = toxicity, actives largely listed as cytotoxic. actives 2% (n = 360,000);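 further: 0% = DMSO wells and -100% = cell-free medium wells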
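IDH1KD HT-1080 cells, 750/well, RPMI + 5% FBS; compound pinned after 2 h settling; 48 h, 37 °C; CellTiter-Glo luminescence; % activity normalised to DMSO and no-cell wells; curves fitted, classed by r2 and efficacy.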
SW480 rerep: inducers of DNA re-replication in SW480 colon cancer cells; actives 1.8% (n = 340,000); Potency, µM (highest dose often 46.1 µM), for the others: top-dose re-replication activation, most hits filed as activators; SW480 DNA re-replication, Hoechst DNA content imaging, 48 h; AID 624297; further: % of control where 0% means no effect; nearly all actives have a fitted effect of over 55% in size
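Image-based DNA-content assay: after two days of treatment, nuclei were labelled with the DNA dye Hoechst and imaged, and hits were compounds raising the count of nuclei showing high fluorescence intensity.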
KB-3-1 tox: KB-3-1 parental cell cytotoxicity | KB-3-1 viability, CellTiter-Glo ATP luminescence, 72 h | Potency, µM (top dose mostly 46.1 µM), hits mostly cytotoxic | actives 1.4% (n = 400,000) | AID 1347075; further: on the % scale 0 is the no-effect control and ±100 the full control effect; nearly all actives have a fitted effect of over 60% in size
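Parental KB-3-1 viability, qHTS format: 72 h compound exposure, 37 °C; CellTiter-Glo; media-only wells and DMSO plates as controls; concentration-effect fits on corrected data.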
Active calls of the source: *; i = inactive; ? = inconclusive; · = not tested or not shown. This is a sample that favours compounds with a hit; in the whole collection about 7.9% have one here. The call rests on the fitted dose curve; in most records, active means well fitted curve in the direction sought with a large enough effect; inconclusive means small, poorly fitted or top-dose-only effect, or another doubt; inactive means no such curve, though single readings can be large; an effect the other way counts as inactive or inconclusive. Potency means the concentration at half of the fitted maximal effect.

SMILES	KB-V1 MDR tox	HT1080-NT tox	MCF10A rerep	HT1080 IDH1KD tx	SW480 rerep	KB-3-1 tox
N#Cc1cccc(NC(=O)CN2C(=O)NC(Cc3ccccc3)C2=O)c1 (centres undefined)	i	0%	0%	15%	-32%	i
CCc1ccccc1Nc1nn2c(=O)c3ccc(C(=O)NCc4ccccn4)cc3nc2s1	i	0.26µM*	?	0.029µM*	?	?
CCOc1ccc(Nc2cc(C)nc3ccc(C)cc23)cc1	?	29µM*	2%	?	-5%	?
COc1ccc(-c2nnc(CSc3nc4ccccc4c(=O)n3C)o2)cc1OC	3.7µM*	2%	12%	-12%	-2%	i
Cc1c(Cl)cccc1NS(=O)(=O)c1ccccc1	18µM*	-6%	27%	?	1%	i
O=C(NC1c2ccccc2-c2ccccc21)N1CCOCC1	?	3%	-4%	-3%	-4%	i
C=CCN(CC=C)C(=O)c1cc(Cl)ccc1[N+](=O)[O-]	i	6%	4%	3%	-32%	i
CCOc1ccc(N(CC(=O)Nc2ccccc2OCC)S(=O)(=O)c2c(C)noc2C)cc1	5.8µM*	2.3µM*	1.3µM*	2.3µM*	5.8µM*	3.3µM*
CCn1cc(CN2CCN(Cc3ccsc3)C(CCO)C2)cn1 (centres undefined)	i	-2%	11%	2%	-5%	i
COc1ccc(NC(=O)c2sc(=O)n(Cc3ccc(SC)cc3)c2C)cc1OC	?	4%	·	6%	·	i
COc1cccc(-c2nc(NC(C)(C)C)c3ccccc3n2)c1O	23µM*	?	?	?	0%	?
O=[N+]([O-])c1ccc(O)c(-c2nn[nH]n2)c1	?	5%	3%	13%	14%	i
O=C(CCCOc1ccc(Cl)cc1Cl)N/N=C/c1ccccc1O	i	?	?	?	?	i
Cc1nc2sccn2c(=O)c1CCN1CCC(=C(c2ccc(F)cc2)c2ccc(F)cc2)CC1	?	?	2.1µM*	?	?	i
COC(=O)c1sccc1-c1ccc(C(=O)Nc2cccc(Cl)c2)o1	16µM*	-6%	?	-7%	6%	i
O=C(C1=C(O)C(=O)N(c2nccs2)C1c1ccccc1)c1cc2ccccc2o1 (centres undefined)	i	?	?	?	1%	?
O=[N+]([O-])c1cc(C(F)(F)F)ccc1NCCc1c[nH]c2ccccc12	?	-3%	?	7%	15%	i
O=C(Nc1nc(-c2ccccn2)cs1)c1ccc([N+](=O)[O-])o1	i	-18%	2.3µM*	?	?	?
COc1ccc(N2C(=O)CC(Sc3nc4ccccc4s3)C2=O)cc1 (centres undefined)	i	1%	?	7%	17%	i
CCCC[C@@H]1CNC(=O)C(=O)N1CCCc1cc(OC)c(OC)c(OC)c1	i	-4%	-12%	11%	-61%	i
O=c1cc(O)c2c(=O)n(-c3ccccc3)c3c(c2o1)CCCCC3	16µM*	-2%	?	0%	-12%	i
CCCCOc1ccc(-c2cc(C(=O)NNC(=S)NCC)c3ccccc3n2)cc1	6.5µM*	18µM*	41%	?	4%	7.3µM*
CC1(C(=O)NC2CCCCCCC2)CCC(=O)N1CCN1CCOCC1 (centres undefined)	i	-3%	-4%	6%	-5%	i
COc1ccc(C(=O)/C=C/C(=O)N(CC(=O)NC2CCCCC2)Cc2ccccc2)c(O)c1	i	3.7µM*	?	3.7µM*	6.5µM*	?
O=c1c2ccccc2nc(/C=C/c2cccc(Br)c2)n1CCCO	i	?	?	?	?	i
SMILES	KB-V1 MDR tox	HT1080-NT tox	MCF10A rerep	HT1080 IDH1KD tx	SW480 rerep	KB-3-1 tox
COc1cccc(N2[C@@H](CC(C)=O)c3ccc(/C=C/C(C)=O)cc3S2(=O)=O)c1	?	10%	21µM*	?	11%	?
CC1Cn2c(Cc3ccccc3)nnc2S1 (centres undefined)	i	27%	·	7%	·	i
CCOc1ccc(S(=O)(=O)Nc2cc(SCC(=O)O)c(O)c3ccccc23)cc1	?	23µM*	?	23µM*	18%	?
CC(=O)c1ccc(N2CCN(C(=O)c3cc4c(s3)CCCC4)CC2)cc1	i	-14%	0%	-7%	-1%	?
O=C(N/N=C/c1cc(Br)cc(Br)c1O)c1ccncc1	i	?	?	?	1µM*	i
COc1ccc(-c2nc3ccccc3s2)cc1NC(=O)c1cc2ccccc2o1	i	·	·	·	·	i
Cc1cccc(N2CCN(C(=O)CCn3c(=S)[nH]c4cc5c(cc4c3=O)OCO5)CC2C)c1 (centres undefined)	10µM*	-8%	?	1%	1%	i
Cc1cc(F)ccc1S(=O)(=O)Nc1ncnc2sccc12	i	2%	2%	0%	-11%	i
COc1ccc(CNC(=O)c2ccc(CS(=O)(=O)Cc3ccccc3F)o2)cc1	?	0%	0%	6%	-26%	i
COc1ccccc1[C@@H]1C(c2cccc(Cl)c2)=NN(c2ccc(Br)cc2)[C@H]1C(=O)N1CCOC1=O	?	-2%	?	1%	3.3µM*	i
COc1ccccc1CNc1nc(NCc2ccc(C)cc2C)c2sccc2n1	?	?	·	?	·	i
CC(=O)NC(c1ccc(C)cc1)c1cc(Cl)c2cccnc2c1O (centres undefined)	?	-27%	?	?	2.9µM*	5.8µM*
CCN(CC)C(=O)Cn1cc(C(=O)C(=O)N2CCN(Cc3ccc4c(c3)OCO4)CC2)c2ccccc21	?	16%	11%	9%	-3%	i
Cc1c(C(=O)NCc2cccc([N+](=O)[O-])c2)sc(=O)n1Cc1ccc(C(C)C)cc1	9.2µM*	-8%	·	-8%	·	?
O=C(CN(c1ccc(Cl)cc1)S(=O)(=O)c1ccc(Cl)c([N+](=O)[O-])c1)NCCc1ccccc1	i	11%	3.7µM*	-3%	-15%	i
COc1ccc(-c2csc(NC(=O)CSCC(=O)Nc3cc(C)on3)n2)c(OC)c1	?	1%	3%	2%	3%	i
CCc1nnc(NC(=O)c2ccc(S(=O)(=O)N(C)c3ccccc3)cc2)o1	i	-30%	7%	?	15µM*	?
Cc1cccn2c(=O)c3cc(C#N)c(=NC(=O)c4ccncc4)n(CCCOC(C)C)c3nc12	i	-12%	4.6µM*	-3%	?	i

Screens: PubChem BioAssay, National Center for Advancing Translational Sciences (NCATS)
